Dicer processing: inhibitors of Dicer pre-microRNA processing, primary screen, biochemical, cat-ELCCA, chemiluminescence | Endoribonuclease Dicer (Homo sapiens), Q9UPY3 | cat-ELCCA pre-miR-21 Dicer processing; hits give high values | z-score at 25 µM | 47,000 tested, 6% active; in the data active = z-score above about 3, passing the limit was not always enough;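 also: higher signal means more uncleaved substrate so more Dicer inhibition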
Large screens that a line does not name were inactive. The full list was thinned out, with hits kept by preference.

CC(C)NC(=O)CSc1nccc(-c2cccs2)n1	none
Cc1ccc(CN2C(=O)c3oc4ccccc4c(=O)c3C2c2cccc(O)c2)cc1 (stereo not given)	none
Clc1ccc(-n2nnnc2/C=C/N2CCN(c3cccc(Cl)c3)CC2)cc1	none
N[C@@H](CCCC(=O)O)C(=O)O	none
CC(=O)Nc1ccc(S(=O)(=O)Nc2ccc(-c3csc(C)n3)cc2)cc1Cl	none
Cc1nc2c(cnn2-c2ccccc2)c(=O)n1/N=C/c1ccc(Cl)cc1	Dicer processing 3.2
O=C(Nc1cccc(S(=O)(=O)N2CCOCC2)c1)c1cc2sc3ccccc3c2s1	none
Cc1cc2nc(SCC(=O)c3ccccc3)[nH]c2cc1C	none
CCOC(=O)c1cnc(C(F)(F)F)nc1Oc1ccccc1	none
CC(=S)c1ncc(C(F)(F)F)cc1N(C)C	none
Cc1ccc(-n2c(=O)[nH]c3c(sc4nc(C)cc(C)c43)c2=O)cc1	Dicer processing 3.4
CN(C)c1c(F)cc(C(N)=O)cc1F	Dicer processing 3.39
CCCCCOc1ccc(OC(=O)c2sc3ncn(CC)c(=O)c3c2C)cc1	none
Cc1c(C)c(C)c(S(=O)(=O)N2CC(C)OC(C)C2)c(C)c1C (stereo not given)	none
COc1ccc(O)c(C2=Nc3ccccc3N=C(c3ccco3)C2)c1	none
CNC(=S)NNC(=O)c1cnccc1C(F)(F)F	none
CC(CC(=O)O/N=C(\N)c1ccc(C(F)(F)F)cc1)S(=O)(=O)c1ccc(Cl)cc1 (stereo not given)	none
Cc1c(C)c(C)c(S(=O)(=O)Oc2ccccc2N2CC(C)OC(C)C2)c(C)c1C (stereo not given)	none
Cc1ccc(OCC2NCCS2)c([N+](=O)[O-])c1 (stereo not given)	none
O=C1Nc2ccccc2/C1=C/c1c(Sc2ccc(Cl)cc2)nc2sccn12	Dicer processing 5.7
CC(C)n1cc(/C(N)=N/OC(=O)c2ccccc2Cl)c(=O)n(Cc2ccccc2)c1=O	none
CC(C)(C)c1ccc(-c2nc3cc(Cl)ccc3c(=O)o2)cc1	none
CCc1nnc(NC(=S)NC(=O)c2ccccc2)s1	none
CCOc1cc(C2C(C(=O)OC3CCCCC3)=C(C)NC3=C2C(=O)CC(C)(C)C3)ccc1O (stereo not given)	none
CS(=O)(=O)c1ccc(C(=O)O)s1	none
COc1ccc(C(=O)CN2C3=NCCCN3c3ccccc32)cc1	none
CCOC(=O)c1sc(N2C(=O)C(=O)/C(=C(/O)c3ccccc3)C2c2ccc(O)cc2)nc1C (stereo not given)	none
CC1=C(C(=O)OCC2CCCO2)C(c2cccc(O)c2)C2=C(CC(C)(C)CC2=O)N1 (stereo not given)	Dicer processing 3.1
CC(=O)N(c1ccccc1)C1CC(C)N(C(=O)c2cccs2)c2ccccc21 (stereo not given)	none
CCC(=O)Nc1sc(C(=O)OC)c(C)c1C(=O)OC	none
CCN1C(=O)C2(/C(=C(/O)c3ccc(C)cc3)C(=O)C(=O)N2CCCOC)c2ccccc21 (stereo not given)	Dicer processing 3.3
CC(C)CNC(=S)NC(=O)c1csc([N+](=O)[O-])c1	none
CCN(CC)CCn1c(NCc2ccco2)nc2ccccc21	Dicer processing 3.8
Nc1nc2ccc(Cc3nc4ccccc4o3)cc2s1	none
O=[N+]([O-])c1c(Nc2ccccc2)ccc2nsnc12	none
O=C(CC1(O)C(=O)N(Cc2ccc(Cl)cc2)c2ccccc21)c1cccs1 (stereo not given)	none
CSc1nnc(-c2ccc(C(C)(C)C)cc2)n1Cc1ccccc1	none
CCc1ccc(CN2CCN(C3CCCC(C)C3)CC2)cc1 (stereo not given)	Dicer processing 3
Cc1ccc(S(=O)(=O)N/N=C/c2ccc(Cl)c(Cl)c2)cc1	none
Cc1cc(C)cc(CC2CC(=O)N(c3ccccc3)C2=O)c1 (stereo not given)	none
COc1ccc(NS(=O)(=O)c2ccc(Cl)cc2)c([N+](=O)[O-])c1	none
CN(C)C(=O)c1c(NC(=O)c2ccccc2)sc2c1CCCC2	none
CCCc1c(C)[nH]c2[nH]n(-c3ccccc3)c(=O)c2c1=O	none
O=C(CSc1nc2ccccc2s1)Nc1ccc(Cl)cc1	none
CCOc1cc(C(Nc2cc(C)ccn2)c2ccc3cccnc3c2O)ccc1O (stereo not given)	Dicer processing 14
CC(/C=N/OC(=O)c1cc2ccccc2s1)=N\Nc1c(Cl)cc(Cl)cc1Cl	none
O=C(Nc1csc2ccccc12)NC1Cc2ccccc2C1	none
CC(=O)CSc1nnc(-c2sc3nc(C)cc(C)c3c2N)n1Cc1ccccc1	none
O=C(CN1CCN(c2ccccc2)CC1)Nc1c2c(nc3ccccc13)CCC2	none
COc1cc(S(=O)(=O)Nc2ccccn2)ccc1Br	none
c1ccc2[nH]c(CCc3nc4ccccc4[nH]3)nc2c1	none
COc1cccc2c1OC(CCSC)N1N=C(c3ccccc3O)CC21 (stereo not given)	none
Cc1cc(C)cc(NC(=O)Oc2ccccc2N2CCCCC2)c1	none
COCCOC(=O)c1c(C)oc2ccc(OC(=O)c3ccco3)cc12	none
CC(C)Cc1ccc(C(C)/C(N)=N/O)cc1 (stereo not given)	none
COc1cccc(C(=O)OCC(=O)c2ccc(Br)cc2)c1	Dicer processing 5.9
O=C1N(CN2CCCCC2)c2ccc(Br)cc2C12OCCO2	none
Cc1ccc(Nc2nc(-c3ccc(O)c(O)c3)cs2)nc1	none
Cc1cc(Br)ccc1NC(=S)Nc1c(C)cccc1Cl	none
CCOC(=O)Cn1c2c(c(C(F)(F)F)cc1=O)C(=O)CCC2	none
O=C1c2oc3ccc(F)cc3c(=O)c2C(c2ccc(O)cc2)N1Cc1ccccc1 (stereo not given)	none
CC1=C(C(=O)OC(C)C)C(c2ccccc2F)C2=C(CC(c3cccs3)CC2=O)N1 (stereo not given)	none
O=c1nc(-c2ccc(Cl)cc2)oc2ccccc12	none
COc1ccc(OC)c(S(=O)(=O)N2CCC(C)CC2)c1	none
O=S(=O)(c1ccc(Cl)cc1)n1nc(C(F)(F)F)c2cnccc21	none
O=C(Nc1cccnc1)c1cc(-c2ccc(Cl)cc2)oc1C(F)(F)F	none
COc1ccc(N=C(NO)c2ccccc2)cc1Cl	Dicer processing 3.11
CCOc1cc(C2c3c(oc4ccc(F)cc4c3=O)C(=O)N2Cc2ccc(C)cc2)ccc1O (stereo not given)	none
CC1CN(c2nc3ccccc3nc2SCC(=O)N2CCN(C3CCCCC3)CC2)CC(C)O1 (stereo not given)	none
O=C(NNC(=O)c1cc2ncc(C(F)(F)F)cc2s1)c1ccno1	none
CC1=CC(c2ccc(Cl)cc2)n2nc(NC(=O)c3ccco3)nc2N1 (stereo not given)	Dicer processing 9.8
Nc1nc(-c2ccc3ccccc3c2)cs1	none
COc1ccc(N=Nc2c(O)ccc3ccccc23)cc1	Dicer processing 3.4
N#CCCN1C(=O)C2(OCCO2)C2CCCCC21 (stereo not given)	none
NS(=O)(=O)c1cc(Cl)c(Oc2ccc([N+](=O)[O-])cc2)c(Cl)c1	none
Cc1nn(-c2ccccc2)c2[nH]c3ccccc3c(=O)c12	none
Nc1cc(=O)[nH]c(SCc2c(Cl)cccc2Cl)n1	none
O=S(=O)(c1ccc(-c2nc(-c3ccc(Cl)cc3)cs2)cc1)N1CCOCC1	none
O=S(=O)(Nc1ncccc1OCc1ccc(Cl)c(Cl)c1)c1ccc(Cl)cc1	none
O=C(Cn1cc(C(=O)c2ccco2)c2ccccc21)NCCc1c[nH]c2ccccc12	Dicer processing 4.01
Cc1cc(C)c2c(=O)c(/C=C3/SC(=S)N(c4cccc(Cl)c4)C3=O)coc2c1	none
Clc1cc(NCc2ccc3c(c2)OCO3)ccc1N1CCOCC1	Dicer processing 6.9
COCCCN=C1NC(=O)C(CC(=O)Nc2ccccc2Cl)S1 (stereo not given)	Dicer processing 3.12
Oc1ccc(Cl)cc1C1=NN2C(C1)c1ccccc1OC2c1ccncc1 (stereo not given)	none
FC(F)(F)c1c(-c2nnnn2-c2ccccc2)cnn1-c1ccccc1Cl	none
CCOC(=O)c1sc(NC(=O)C2CCCC2)c(C(=O)OCC)c1C	none

Screening results (PubChem)
